# Laboratory results as given in the supplement of paper PMC4466140.
# Molecular target: SpBzz1-D2
# Experiment: SPOT peptide array binding signal intensity (averaged, normalized) (arbitrary units (background-subtracted, floor 0; scale differs between SH3 domains)); higher = stronger binding of the SH3 domain to the peptide
# In short: (§1)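 GST-fused SH3 domains, from four yeast species, were produced in E. coli BL21(DE3) and captured on glutathione Sepharose. Membranes of cellulose carrying synthetic 15-mer peptides, in which cysteines had been replaced by serines, were exposed to each domain at 10 μg/ml overnight at 4°C in TBS-based blocking buffer. After anti-GST antibody, an HRP anti-mouse secondary and luminol, spots were imaged and quantified using Genespotter. Binding signal is normalized and background-subtracted spot intensity, averaged over replicates, in arbitrary units that differ between domains.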
row,Binder,SPOT peptide array binding signal intensity
1,NRARYLPQNPDIIAG,0.75
2,LLGRKRPVMERVVDI,≤ 0

# Molecular target: SpCyk3
# Experiment: as above
# In short: as §1
row,Binder,SPOT peptide array binding signal intensity
1,NRARYLPQNPDIIAG,≤ 0
2,LLGRKRPVMERVVDI,1

# Molecular target: SpHof1
# Experiment: as above
# In short: as §1
row,Binder,SPOT peptide array binding signal intensity
1,NRARYLPQNPDIIAG,32.8
2,LLGRKRPVMERVVDI,104

# Molecular target: SpHof1-2
# Experiment: as above
# In short: as §1
row,Binder,SPOT peptide array binding signal intensity
1,NRARYLPQNPDIIAG,13
2,LLGRKRPVMERVVDI,9.5

# Molecular target: SpHof1-3
# Experiment: as above
# In short: as §1
row,Binder,SPOT peptide array binding signal intensity
1,NRARYLPQNPDIIAG,251
2,LLGRKRPVMERVVDI,29.5

# Molecular target: SpHse1
# Experiment: as above
# In short: as §1
row,Binder,SPOT peptide array binding signal intensity
1,NRARYLPQNPDIIAG,204
2,LLGRKRPVMERVVDI,470

# Molecular target: SpLsb1
# Experiment: as above
# In short: as §1
row,Binder,SPOT peptide array binding signal intensity
1,NRARYLPQNPDIIAG,2
2,LLGRKRPVMERVVDI,0.5

# Molecular target: SpLsb4
# Experiment: as above
# In short: as §1
row,Binder,SPOT peptide array binding signal intensity
1,NRARYLPQNPDIIAG,38
2,LLGRKRPVMERVVDI,140

# Molecular target: SpMyo1
# Experiment: as above
# In short: as §1
row,Binder,SPOT peptide array binding signal intensity
1,NRARYLPQNPDIIAG,7
2,LLGRKRPVMERVVDI,5

# Molecular target: SpNbp2
# Experiment: as above
# In short: as §1
row,Binder,SPOT peptide array binding signal intensity
1,NRARYLPQNPDIIAG,3
2,LLGRKRPVMERVVDI,99.5

# Molecular target: SpPex13
# Experiment: as above
# In short: as §1
row,Binder,SPOT peptide array binding signal intensity
1,NRARYLPQNPDIIAG,1
2,LLGRKRPVMERVVDI,16

# Molecular target: SpRvs167
# Experiment: as above
# In short: as §1
row,Binder,SPOT peptide array binding signal intensity
1,NRARYLPQNPDIIAG,5.67
2,LLGRKRPVMERVVDI,14.3

# Molecular target: SpSla1-D1-D2
# Experiment: as above
# In short: as §1
row,Binder,SPOT peptide array binding signal intensity
1,NRARYLPQNPDIIAG,≤ 0
2,LLGRKRPVMERVVDI,≤ 0

# Molecular target: SpSla1-D3
# Experiment: as above
# In short: as §1
row,Binder,SPOT peptide array binding signal intensity
1,NRARYLPQNPDIIAG,≤ 0
2,LLGRKRPVMERVVDI,35

# Molecular target: AgAbp1
# Experiment: as above
# In short: as §1
row,Binder,SPOT peptide array binding signal intensity
1,LLGRKRPVMERVVDI,≤ 0

# Molecular target: AgBbc1
# Experiment: as above
# In short: as §1
row,Binder,SPOT peptide array binding signal intensity
1,LLGRKRPVMERVVDI,27

# Molecular target: AgBem1-D1
# Experiment: as above
# In short: as §1
row,Binder,SPOT peptide array binding signal intensity
1,LLGRKRPVMERVVDI,41

# Molecular target: AgBzz1-D1
# Experiment: as above
# In short: as §1
row,Binder,SPOT peptide array binding signal intensity
1,LLGRKRPVMERVVDI,47

# Molecular target: AgBzz1-D2
# Experiment: as above
# In short: as §1
row,Binder,SPOT peptide array binding signal intensity
1,LLGRKRPVMERVVDI,35

# Molecular target: AgCyk3
# Experiment: as above
# In short: as §1
row,Binder,SPOT peptide array binding signal intensity
1,LLGRKRPVMERVVDI,1

# Molecular target: AgFus1
# Experiment: as above
# In short: as §1
row,Binder,SPOT peptide array binding signal intensity
1,LLGRKRPVMERVVDI,142

# Molecular target: AgHof1
# Experiment: as above
# In short: as §1
row,Binder,SPOT peptide array binding signal intensity
1,LLGRKRPVMERVVDI,2.5

# Molecular target: AgHse1
# Experiment: as above
# In short: as §1
row,Binder,SPOT peptide array binding signal intensity
1,LLGRKRPVMERVVDI,586

# Molecular target: AgLsb1
# Experiment: as above
# In short: as §1
row,Binder,SPOT peptide array binding signal intensity
1,LLGRKRPVMERVVDI,0.25

# Molecular target: AgLsb4
# Experiment: as above
# In short: as §1
row,Binder,SPOT peptide array binding signal intensity
1,LLGRKRPVMERVVDI,65.5

# Molecular target: AgMyo5
# Experiment: as above
# In short: as §1
row,Binder,SPOT peptide array binding signal intensity
1,LLGRKRPVMERVVDI,3.5

# Molecular target: AgNbp2
# Experiment: as above
# In short: as §1
row,Binder,SPOT peptide array binding signal intensity
1,LLGRKRPVMERVVDI,144

# Molecular target: AgRvs167
# Experiment: as above
# In short: as §1
row,Binder,SPOT peptide array binding signal intensity
1,LLGRKRPVMERVVDI,3.67

# Molecular target: AgSho1
# Experiment: as above
# In short: as §1
row,Binder,SPOT peptide array binding signal intensity
1,LLGRKRPVMERVVDI,76.5

# Molecular target: AgSla1-D1-D2
# Experiment: as above
# In short: as §1
row,Binder,SPOT peptide array binding signal intensity
1,LLGRKRPVMERVVDI,18

# Molecular target: AgSla1-D3
# Experiment: as above
# In short: as §1
row,Binder,SPOT peptide array binding signal intensity
1,LLGRKRPVMERVVDI,0.5

# Molecular target: CaAbp1-D1
# Experiment: as above
# In short: as §1
row,Binder,SPOT peptide array binding signal intensity
1,LLGRKRPVMERVVDI,21

# Molecular target: CaAbp1-D2
# Experiment: as above
# In short: as §1
row,Binder,SPOT peptide array binding signal intensity
1,LLGRKRPVMERVVDI,51

# Molecular target: CaBbc1
# Experiment: as above
# In short: as §1
row,Binder,SPOT peptide array binding signal intensity
1,LLGRKRPVMERVVDI,99.5

# Molecular target: CaBem1-D1
# Experiment: as above
# In short: as §1
row,Binder,SPOT peptide array binding signal intensity
1,LLGRKRPVMERVVDI,60.5

# Molecular target: CaBzz1-D1
# Experiment: as above
# In short: as §1
row,Binder,SPOT peptide array binding signal intensity
1,LLGRKRPVMERVVDI,236

# Molecular target: CaBzz1-D2
# Experiment: as above
# In short: as §1
row,Binder,SPOT peptide array binding signal intensity
1,LLGRKRPVMERVVDI,63.5

# Molecular target: CaCyk3
# Experiment: as above
# In short: as §1
row,Binder,SPOT peptide array binding signal intensity
1,LLGRKRPVMERVVDI,46

# Molecular target: CaFus1
# Experiment: as above
# In short: as §1
row,Binder,SPOT peptide array binding signal intensity
1,LLGRKRPVMERVVDI,398

# Molecular target: CaHof1
# Experiment: as above
# In short: as §1
row,Binder,SPOT peptide array binding signal intensity
1,LLGRKRPVMERVVDI,0.5

# Molecular target: CaHse1
# Experiment: as above
# In short: as §1
row,Binder,SPOT peptide array binding signal intensity
1,LLGRKRPVMERVVDI,54

# Molecular target: CaLsb1
# Experiment: as above
# In short: as §1
row,Binder,SPOT peptide array binding signal intensity
1,LLGRKRPVMERVVDI,≤ 0

# Molecular target: CaLsb4
# Experiment: as above
# In short: as §1
row,Binder,SPOT peptide array binding signal intensity
1,LLGRKRPVMERVVDI,163

# Molecular target: CaMyo5
# Experiment: as above
# In short: as §1
row,Binder,SPOT peptide array binding signal intensity
1,LLGRKRPVMERVVDI,10.8

# Molecular target: CaNbp2
# Experiment: as above
# In short: as §1
row,Binder,SPOT peptide array binding signal intensity
1,LLGRKRPVMERVVDI,595

# Molecular target: CaRvs167
# Experiment: as above
# In short: as §1
row,Binder,SPOT peptide array binding signal intensity
1,LLGRKRPVMERVVDI,14.8

# Molecular target: CaRvs167-3
# Experiment: as above
# In short: as §1
row,Binder,SPOT peptide array binding signal intensity
1,LLGRKRPVMERVVDI,1.75

# Molecular target: CaSho1
# Experiment: as above
# In short: as §1
row,Binder,SPOT peptide array binding signal intensity
1,LLGRKRPVMERVVDI,374

# Molecular target: CaSla1-D1-D2
# Experiment: as above
# In short: as §1
row,Binder,SPOT peptide array binding signal intensity
1,LLGRKRPVMERVVDI,154

# Molecular target: CaSla1-D3
# Experiment: as above
# In short: as §1
row,Binder,SPOT peptide array binding signal intensity
1,LLGRKRPVMERVVDI,150

# Molecular target: ScAbp1
# Experiment: as above
# In short: as §1
row,Binder,SPOT peptide array binding signal intensity
1,LLGRKRPVMERVVDI,33

# Molecular target: ScBbc1
# Experiment: as above
# In short: as §1
row,Binder,SPOT peptide array binding signal intensity
1,LLGRKRPVMERVVDI,5.5

# Molecular target: ScBem1-D1
# Experiment: as above
# In short: as §1
row,Binder,SPOT peptide array binding signal intensity
1,LLGRKRPVMERVVDI,3

# Molecular target: ScBzz1-D1
# Experiment: as above
# In short: as §1
row,Binder,SPOT peptide array binding signal intensity
1,LLGRKRPVMERVVDI,29.5

# Molecular target: ScBzz1-D2
# Experiment: as above
# In short: as §1
row,Binder,SPOT peptide array binding signal intensity
1,LLGRKRPVMERVVDI,24.5

# Molecular target: ScCyk3
# Experiment: as above
# In short: as §1
row,Binder,SPOT peptide array binding signal intensity
1,LLGRKRPVMERVVDI,31.5

# Molecular target: ScFus1
# Experiment: as above
# In short: as §1
row,Binder,SPOT peptide array binding signal intensity
1,LLGRKRPVMERVVDI,163

# Molecular target: ScHof1
# Experiment: as above
# In short: as §1
row,Binder,SPOT peptide array binding signal intensity
1,LLGRKRPVMERVVDI,1

# Molecular target: ScHse1
# Experiment: as above
# In short: as §1
row,Binder,SPOT peptide array binding signal intensity
1,LLGRKRPVMERVVDI,552

# Molecular target: ScLsb1
# Experiment: as above
# In short: as §1
row,Binder,SPOT peptide array binding signal intensity
1,LLGRKRPVMERVVDI,13.2

# Molecular target: ScLsb2
# Experiment: as above
# In short: as §1
row,Binder,SPOT peptide array binding signal intensity
1,LLGRKRPVMERVVDI,≤ 0

# Molecular target: ScLsb3
# Experiment: as above
# In short: as §1
row,Binder,SPOT peptide array binding signal intensity
1,LLGRKRPVMERVVDI,140

# Molecular target: ScLsb4
# Experiment: as above
# In short: as §1
row,Binder,SPOT peptide array binding signal intensity
1,LLGRKRPVMERVVDI,27.5

# Molecular target: ScMyo3
# Experiment: as above
# In short: as §1
row,Binder,SPOT peptide array binding signal intensity
1,LLGRKRPVMERVVDI,4

# Molecular target: ScMyo5
# Experiment: as above
# In short: as §1
row,Binder,SPOT peptide array binding signal intensity
1,LLGRKRPVMERVVDI,1.5

# Molecular target: ScNbp2
# Experiment: as above
# In short: as §1
row,Binder,SPOT peptide array binding signal intensity
1,LLGRKRPVMERVVDI,254

# Molecular target: ScPex13
# Experiment: as above
# In short: as §1
row,Binder,SPOT peptide array binding signal intensity
1,LLGRKRPVMERVVDI,53.5

# Molecular target: ScRvs167
# Experiment: as above
# In short: as §1
row,Binder,SPOT peptide array binding signal intensity
1,LLGRKRPVMERVVDI,7.67

# Molecular target: ScSho1
# Experiment: as above
# In short: as §1
row,Binder,SPOT peptide array binding signal intensity
1,LLGRKRPVMERVVDI,412

# Molecular target: ScSla1-D1-D2
# Experiment: as above
# In short: as §1
row,Binder,SPOT peptide array binding signal intensity
1,LLGRKRPVMERVVDI,158

# Molecular target: ScSla1-D3
# Experiment: as above
# In short: as §1
row,Binder,SPOT peptide array binding signal intensity
1,LLGRKRPVMERVVDI,78.5

# Molecular target: SpAbp1-D1
# Experiment: as above
# In short: as §1
row,Binder,SPOT peptide array binding signal intensity
1,LLGRKRPVMERVVDI,≤ 0

# Molecular target: SpBbc1
# Experiment: as above
# In short: as §1
row,Binder,SPOT peptide array binding signal intensity
1,LLGRKRPVMERVVDI,5.5

# Molecular target: SpBzz1-D1
# Experiment: as above
# In short: as §1
row,Binder,SPOT peptide array binding signal intensity
1,LLGRKRPVMERVVDI,158
